In paper PMC7862700, “An all-to-all approach to the identification of sequence-specific readers for epigenetic DNA modifications on cytosine”:

How the values were obtained:
Assay in all cases: DAPPL (digital affinity profiling via proximity ligation, sequencing); 10 mM Tris-HCl pH 7.5, 50 mM NaCl, 1 mM DTT, 4% glycerol, room temperature, 30 min; GST-TFs on glutathione beads, 16-mer random dsDNA library, 0.1% formaldehyde crosslink after washing; high values mean tight binding
FLI1 = target: T1, FLI1 (Homo sapiens, UniProt Q01543 1-452); conditions: protein: recombinant; tags: N-terminal GST; dsDNA, one strand shown
T1 sequence: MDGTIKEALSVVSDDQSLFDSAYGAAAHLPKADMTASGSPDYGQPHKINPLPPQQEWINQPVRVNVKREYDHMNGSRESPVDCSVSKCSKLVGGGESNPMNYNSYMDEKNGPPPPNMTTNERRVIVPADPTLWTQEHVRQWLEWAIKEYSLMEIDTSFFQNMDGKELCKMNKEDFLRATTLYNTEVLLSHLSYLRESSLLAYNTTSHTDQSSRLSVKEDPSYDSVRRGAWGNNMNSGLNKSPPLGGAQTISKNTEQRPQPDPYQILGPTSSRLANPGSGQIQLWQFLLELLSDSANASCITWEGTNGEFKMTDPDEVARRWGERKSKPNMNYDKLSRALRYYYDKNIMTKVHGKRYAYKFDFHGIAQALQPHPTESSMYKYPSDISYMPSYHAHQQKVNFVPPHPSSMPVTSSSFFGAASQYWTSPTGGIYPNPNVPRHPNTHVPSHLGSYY
In short: (§1)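 Sequencing on an Illumina NextSeq500 followed washing, crosslinking with 0.1% formaldehyde, proximity ligation (BsaI/T4 ligase, 1 h, 37 °C) and PCR amplification of pools that had been incubated for 30 min at room temperature with 200 nmole of a random double-stranded 16-mer DNA library in Tris/NaCl/DTT/glycerol buffer. Each pool held DNA-barcoded human transcription factors, expressed in yeast as GST fusions and captured on glutathione beads, plus a tag-only sample. Binding signal is a hexamer's read frequency for a factor divided by its frequency in the tag-only sample.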

ELK1 = target: T2, ELK1 (Homo sapiens, UniProt P19419 1-428); conditions: protein: recombinant; tags: N-terminal GST; dsDNA, one strand shown
T2 sequence: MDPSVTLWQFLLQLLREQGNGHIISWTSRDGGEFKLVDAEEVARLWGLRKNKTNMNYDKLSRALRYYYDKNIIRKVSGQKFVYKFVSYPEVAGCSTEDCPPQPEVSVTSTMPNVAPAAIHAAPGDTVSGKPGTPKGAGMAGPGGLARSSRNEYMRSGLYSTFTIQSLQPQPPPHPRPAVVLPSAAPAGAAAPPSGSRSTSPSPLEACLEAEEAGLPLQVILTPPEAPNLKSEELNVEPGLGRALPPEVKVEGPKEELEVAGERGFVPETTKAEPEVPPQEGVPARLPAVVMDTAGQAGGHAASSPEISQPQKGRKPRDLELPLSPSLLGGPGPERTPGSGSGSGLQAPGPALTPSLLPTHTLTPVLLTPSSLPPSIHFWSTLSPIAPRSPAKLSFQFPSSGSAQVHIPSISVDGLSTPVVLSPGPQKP
In short: as §1

GABPA = target: T3, GABPA (Homo sapiens, UniProt Q06546 1-454); conditions: protein: recombinant; tags: N-terminal GST; dsDNA, one strand shown
T3 sequence: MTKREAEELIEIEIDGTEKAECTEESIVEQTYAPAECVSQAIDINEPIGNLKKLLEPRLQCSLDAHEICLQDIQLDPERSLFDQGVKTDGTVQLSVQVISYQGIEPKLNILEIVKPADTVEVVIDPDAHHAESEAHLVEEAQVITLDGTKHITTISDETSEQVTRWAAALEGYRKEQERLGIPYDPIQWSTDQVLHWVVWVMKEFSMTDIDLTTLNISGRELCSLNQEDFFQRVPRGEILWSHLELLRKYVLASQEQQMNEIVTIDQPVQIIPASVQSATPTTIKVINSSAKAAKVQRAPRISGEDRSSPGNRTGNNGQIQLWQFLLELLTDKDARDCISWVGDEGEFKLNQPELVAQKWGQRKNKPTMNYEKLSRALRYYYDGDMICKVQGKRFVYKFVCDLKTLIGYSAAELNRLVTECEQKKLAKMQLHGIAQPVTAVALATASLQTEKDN
In short: as §1

ERG = target: T4, ERG (Homo sapiens, UniProt P11308 1-479); conditions: protein: recombinant; tags: N-terminal GST; dsDNA, one strand shown
T4 sequence: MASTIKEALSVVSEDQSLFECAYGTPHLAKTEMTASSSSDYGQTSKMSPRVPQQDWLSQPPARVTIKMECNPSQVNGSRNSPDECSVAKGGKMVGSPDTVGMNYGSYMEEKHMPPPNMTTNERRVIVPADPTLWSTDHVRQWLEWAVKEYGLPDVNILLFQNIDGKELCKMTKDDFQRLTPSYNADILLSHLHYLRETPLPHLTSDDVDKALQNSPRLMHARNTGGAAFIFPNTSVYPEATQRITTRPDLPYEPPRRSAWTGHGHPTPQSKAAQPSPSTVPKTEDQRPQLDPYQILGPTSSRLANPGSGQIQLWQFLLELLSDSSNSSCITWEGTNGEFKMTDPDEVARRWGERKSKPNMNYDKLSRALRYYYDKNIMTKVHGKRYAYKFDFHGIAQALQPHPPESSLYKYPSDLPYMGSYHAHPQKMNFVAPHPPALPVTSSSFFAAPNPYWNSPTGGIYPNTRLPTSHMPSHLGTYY
In short: as §1

ELF1 = ELF1 (Homo sapiens, UniProt P32519 1-619); conditions: protein: recombinant; tags: N-terminal GST; dsDNA, one strand shown
In short: as §1

EHF = target: T5, EHF (Homo sapiens, UniProt Q9NZC4 1-300); conditions: protein: recombinant; tags: N-terminal GST; dsDNA, one strand shown
T5 sequence: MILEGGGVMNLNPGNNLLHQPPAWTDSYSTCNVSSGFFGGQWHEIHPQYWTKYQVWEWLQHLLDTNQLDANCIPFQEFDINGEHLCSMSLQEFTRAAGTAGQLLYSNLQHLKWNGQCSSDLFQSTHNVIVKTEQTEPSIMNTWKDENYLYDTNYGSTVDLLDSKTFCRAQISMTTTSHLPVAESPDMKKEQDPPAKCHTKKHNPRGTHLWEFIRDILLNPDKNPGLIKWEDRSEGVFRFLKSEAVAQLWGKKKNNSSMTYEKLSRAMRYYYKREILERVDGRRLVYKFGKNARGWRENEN
In short: as §1

SPI1 = SPI1 (Homo sapiens, UniProt P17947 1-270); conditions: protein: recombinant; tags: N-terminal GST; dsDNA, one strand shown
In short: as §1

SPIB = SPIB (Homo sapiens, UniProt Q01892 1-262); conditions: protein: recombinant; tags: N-terminal GST; dsDNA, one strand shown
In short: as §1

ELK3 = target: T6, ELK3 (Homo sapiens, UniProt P41970 1-407); conditions: protein: recombinant; tags: N-terminal GST; dsDNA, one strand shown
T6 sequence: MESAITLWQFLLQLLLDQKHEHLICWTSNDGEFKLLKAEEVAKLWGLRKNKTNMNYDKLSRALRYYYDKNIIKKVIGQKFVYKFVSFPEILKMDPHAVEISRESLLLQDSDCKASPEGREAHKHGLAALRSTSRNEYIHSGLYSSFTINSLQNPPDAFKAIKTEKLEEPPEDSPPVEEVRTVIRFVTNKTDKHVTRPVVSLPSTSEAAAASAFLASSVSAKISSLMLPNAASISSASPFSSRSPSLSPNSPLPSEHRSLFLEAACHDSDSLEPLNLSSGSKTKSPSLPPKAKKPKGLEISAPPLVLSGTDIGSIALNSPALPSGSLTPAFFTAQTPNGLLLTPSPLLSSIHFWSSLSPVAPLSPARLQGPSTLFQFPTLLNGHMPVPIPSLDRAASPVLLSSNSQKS
In short: as §1

FEV = target: T7, FEV (Homo sapiens, UniProt Q99581 1-238); conditions: protein: recombinant; tags: N-terminal GST; dsDNA, one strand shown
T7 sequence: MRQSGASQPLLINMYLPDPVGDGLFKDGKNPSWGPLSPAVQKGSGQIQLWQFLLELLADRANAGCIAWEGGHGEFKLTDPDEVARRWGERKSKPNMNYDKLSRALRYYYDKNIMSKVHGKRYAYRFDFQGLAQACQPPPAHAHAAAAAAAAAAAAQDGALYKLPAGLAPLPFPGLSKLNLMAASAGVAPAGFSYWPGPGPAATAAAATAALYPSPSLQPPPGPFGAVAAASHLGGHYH
In short: as §1

ETV5 = ETV5 (Homo sapiens, UniProt P41161 1-510); conditions: protein: recombinant; tags: N-terminal GST; dsDNA, one strand shown
In short: as §1

HSF1 = HSF1 (Homo sapiens, UniProt Q00613 1-529); conditions: protein: recombinant; tags: N-terminal GST; chain copies: 3; dsDNA, one strand shown
In short: as §1

SPIC = target: T8, SPIC (Homo sapiens, UniProt Q8N5J4 1-248); conditions: protein: recombinant; tags: N-terminal GST; dsDNA, one strand shown
T8 sequence: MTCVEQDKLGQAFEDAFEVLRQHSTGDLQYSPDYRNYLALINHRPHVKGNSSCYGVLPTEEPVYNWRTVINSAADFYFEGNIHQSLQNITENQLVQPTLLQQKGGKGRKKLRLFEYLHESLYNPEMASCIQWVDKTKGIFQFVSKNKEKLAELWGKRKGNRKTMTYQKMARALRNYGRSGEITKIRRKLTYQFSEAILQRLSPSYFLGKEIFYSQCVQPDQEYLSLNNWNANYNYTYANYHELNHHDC
In short: as §1

ELF4 = ELF4 (Homo sapiens, UniProt Q99607 1-663); conditions: protein: recombinant; tags: N-terminal GST; dsDNA, one strand shown
In short: as §1

ELK4 = target: T9, ELK4 (Homo sapiens, UniProt P28324-2 1-405); conditions: protein: recombinant; tags: N-terminal GST; dsDNA, one strand shown
T9 sequence: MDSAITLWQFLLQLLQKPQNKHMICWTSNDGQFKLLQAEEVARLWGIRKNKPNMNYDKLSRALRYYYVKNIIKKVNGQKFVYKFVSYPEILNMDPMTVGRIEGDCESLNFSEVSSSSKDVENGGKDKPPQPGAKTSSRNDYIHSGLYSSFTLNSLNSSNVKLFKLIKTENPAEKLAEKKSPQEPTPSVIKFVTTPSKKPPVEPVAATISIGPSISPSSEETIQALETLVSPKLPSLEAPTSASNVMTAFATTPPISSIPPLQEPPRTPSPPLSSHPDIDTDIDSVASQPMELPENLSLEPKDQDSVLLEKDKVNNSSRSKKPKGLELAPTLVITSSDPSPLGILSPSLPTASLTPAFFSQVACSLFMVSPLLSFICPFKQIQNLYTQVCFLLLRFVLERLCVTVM
In short: as §1

ETV2 = target: T10, ETV2 (Homo sapiens, UniProt O00321 1-342); conditions: protein: recombinant; tags: N-terminal GST; dsDNA, one strand shown
T10 sequence: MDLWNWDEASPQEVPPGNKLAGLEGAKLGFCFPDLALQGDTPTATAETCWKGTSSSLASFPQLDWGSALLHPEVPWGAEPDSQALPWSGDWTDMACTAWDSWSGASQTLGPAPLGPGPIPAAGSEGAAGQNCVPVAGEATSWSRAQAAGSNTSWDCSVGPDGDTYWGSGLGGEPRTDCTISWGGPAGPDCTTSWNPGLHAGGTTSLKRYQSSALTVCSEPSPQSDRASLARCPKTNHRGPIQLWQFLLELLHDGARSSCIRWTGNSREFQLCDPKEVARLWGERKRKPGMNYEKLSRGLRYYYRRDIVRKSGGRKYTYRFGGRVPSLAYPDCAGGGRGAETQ
In short: as §1

ELF3 = target: T11, ELF3 (Homo sapiens, UniProt P78545 1-371); conditions: protein: recombinant; tags: N-terminal GST; dsDNA, one strand shown
T11 sequence: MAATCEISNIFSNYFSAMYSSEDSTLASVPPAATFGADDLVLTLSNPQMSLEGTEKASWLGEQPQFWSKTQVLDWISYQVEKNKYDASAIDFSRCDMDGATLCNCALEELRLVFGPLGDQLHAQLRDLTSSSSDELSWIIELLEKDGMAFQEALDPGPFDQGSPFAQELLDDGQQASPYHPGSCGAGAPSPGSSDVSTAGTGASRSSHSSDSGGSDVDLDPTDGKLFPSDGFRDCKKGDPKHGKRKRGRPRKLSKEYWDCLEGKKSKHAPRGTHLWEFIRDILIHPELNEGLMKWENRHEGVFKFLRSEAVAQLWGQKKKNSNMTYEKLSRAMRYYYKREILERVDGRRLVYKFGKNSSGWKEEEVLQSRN
In short: as §1

CRX = CRX (Homo sapiens, UniProt O43186 1-299); conditions: protein: recombinant; tags: N-terminal GST; dsDNA, one strand shown
In short: as §1

ETV1 = ETV1 (Homo sapiens, UniProt P50549 1-477); conditions: protein: recombinant; tags: N-terminal GST; dsDNA, one strand shown
In short: as §1

Sequence of ETV5 (P41161 whole entry): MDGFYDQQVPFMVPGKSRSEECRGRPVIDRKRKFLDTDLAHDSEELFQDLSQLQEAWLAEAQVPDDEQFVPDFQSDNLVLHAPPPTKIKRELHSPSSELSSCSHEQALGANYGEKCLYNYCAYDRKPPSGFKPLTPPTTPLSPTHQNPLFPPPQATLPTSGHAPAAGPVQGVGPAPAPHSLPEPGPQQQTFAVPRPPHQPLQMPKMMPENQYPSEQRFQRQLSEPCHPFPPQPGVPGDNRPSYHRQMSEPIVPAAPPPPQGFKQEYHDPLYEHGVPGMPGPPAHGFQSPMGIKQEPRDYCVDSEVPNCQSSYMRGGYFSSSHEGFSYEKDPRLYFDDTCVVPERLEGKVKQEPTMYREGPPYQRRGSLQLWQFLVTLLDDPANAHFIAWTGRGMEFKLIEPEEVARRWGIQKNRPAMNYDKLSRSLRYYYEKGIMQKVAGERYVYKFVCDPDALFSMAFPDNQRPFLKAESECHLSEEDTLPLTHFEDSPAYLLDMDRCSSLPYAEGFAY
Sequence of SPIB (Q01892 whole entry): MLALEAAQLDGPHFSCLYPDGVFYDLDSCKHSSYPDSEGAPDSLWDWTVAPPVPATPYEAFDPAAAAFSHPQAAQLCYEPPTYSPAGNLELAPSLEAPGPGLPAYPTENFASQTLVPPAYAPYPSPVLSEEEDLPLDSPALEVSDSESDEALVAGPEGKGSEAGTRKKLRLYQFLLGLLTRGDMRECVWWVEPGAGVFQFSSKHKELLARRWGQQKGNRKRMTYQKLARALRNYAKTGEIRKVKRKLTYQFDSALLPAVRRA
Sequence of CRX (O43186 whole entry): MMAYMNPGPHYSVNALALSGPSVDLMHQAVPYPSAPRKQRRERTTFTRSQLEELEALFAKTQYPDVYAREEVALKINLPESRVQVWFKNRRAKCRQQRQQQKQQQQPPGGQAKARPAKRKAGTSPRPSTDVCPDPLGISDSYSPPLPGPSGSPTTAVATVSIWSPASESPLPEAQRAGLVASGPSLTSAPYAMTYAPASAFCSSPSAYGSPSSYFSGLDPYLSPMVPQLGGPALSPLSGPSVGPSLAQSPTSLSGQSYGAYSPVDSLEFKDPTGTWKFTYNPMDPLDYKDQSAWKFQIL
Sequence of ELF1 (P32519 whole entry): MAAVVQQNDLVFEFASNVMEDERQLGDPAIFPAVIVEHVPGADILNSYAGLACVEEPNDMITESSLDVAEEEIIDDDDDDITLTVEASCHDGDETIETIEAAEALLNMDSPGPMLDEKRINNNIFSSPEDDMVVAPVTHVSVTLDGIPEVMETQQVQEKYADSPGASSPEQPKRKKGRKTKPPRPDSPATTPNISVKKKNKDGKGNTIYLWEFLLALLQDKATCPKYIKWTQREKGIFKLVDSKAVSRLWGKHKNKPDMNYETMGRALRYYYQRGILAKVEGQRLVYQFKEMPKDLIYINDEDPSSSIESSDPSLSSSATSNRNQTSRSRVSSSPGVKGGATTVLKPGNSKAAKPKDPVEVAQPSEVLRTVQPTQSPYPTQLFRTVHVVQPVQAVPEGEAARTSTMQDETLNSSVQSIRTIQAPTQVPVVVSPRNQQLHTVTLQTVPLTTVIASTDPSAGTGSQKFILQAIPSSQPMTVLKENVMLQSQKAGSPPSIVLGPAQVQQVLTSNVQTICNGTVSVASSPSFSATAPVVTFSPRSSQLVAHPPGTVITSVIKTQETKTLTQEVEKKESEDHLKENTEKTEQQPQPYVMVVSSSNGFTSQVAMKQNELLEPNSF
Sequence of ELF4 (Q99607 whole entry): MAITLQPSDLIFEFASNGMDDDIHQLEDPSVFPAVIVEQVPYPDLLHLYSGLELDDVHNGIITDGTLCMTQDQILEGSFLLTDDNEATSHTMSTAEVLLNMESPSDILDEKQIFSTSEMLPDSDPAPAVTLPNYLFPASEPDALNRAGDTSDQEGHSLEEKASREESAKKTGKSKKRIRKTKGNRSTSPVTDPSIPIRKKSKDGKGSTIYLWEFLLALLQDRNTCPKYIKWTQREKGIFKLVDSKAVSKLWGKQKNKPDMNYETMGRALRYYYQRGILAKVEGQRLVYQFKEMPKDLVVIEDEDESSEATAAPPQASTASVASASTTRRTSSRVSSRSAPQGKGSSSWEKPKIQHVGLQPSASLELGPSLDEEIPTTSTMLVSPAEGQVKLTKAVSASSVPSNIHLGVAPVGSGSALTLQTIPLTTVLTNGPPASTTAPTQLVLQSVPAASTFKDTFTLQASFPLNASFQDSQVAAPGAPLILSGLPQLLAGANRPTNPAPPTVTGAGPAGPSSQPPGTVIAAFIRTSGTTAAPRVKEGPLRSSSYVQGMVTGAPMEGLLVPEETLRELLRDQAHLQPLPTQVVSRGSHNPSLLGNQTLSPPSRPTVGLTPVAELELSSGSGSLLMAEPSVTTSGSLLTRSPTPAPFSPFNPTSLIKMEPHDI
Sequence of ETV1 (P50549 whole entry): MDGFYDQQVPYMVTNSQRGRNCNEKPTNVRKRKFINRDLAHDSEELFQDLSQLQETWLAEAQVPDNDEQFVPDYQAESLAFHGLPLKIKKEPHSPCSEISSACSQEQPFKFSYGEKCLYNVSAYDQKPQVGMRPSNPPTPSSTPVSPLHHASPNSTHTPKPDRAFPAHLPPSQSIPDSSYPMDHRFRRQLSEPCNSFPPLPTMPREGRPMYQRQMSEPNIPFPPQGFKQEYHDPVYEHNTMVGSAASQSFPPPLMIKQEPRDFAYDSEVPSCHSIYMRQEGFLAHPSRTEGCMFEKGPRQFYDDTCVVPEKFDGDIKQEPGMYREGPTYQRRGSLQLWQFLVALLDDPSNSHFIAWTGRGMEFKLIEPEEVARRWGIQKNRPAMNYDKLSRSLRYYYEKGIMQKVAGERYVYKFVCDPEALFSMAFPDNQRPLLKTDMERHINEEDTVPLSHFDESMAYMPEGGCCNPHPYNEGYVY
Sequence of HSF1 (Q00613 whole entry): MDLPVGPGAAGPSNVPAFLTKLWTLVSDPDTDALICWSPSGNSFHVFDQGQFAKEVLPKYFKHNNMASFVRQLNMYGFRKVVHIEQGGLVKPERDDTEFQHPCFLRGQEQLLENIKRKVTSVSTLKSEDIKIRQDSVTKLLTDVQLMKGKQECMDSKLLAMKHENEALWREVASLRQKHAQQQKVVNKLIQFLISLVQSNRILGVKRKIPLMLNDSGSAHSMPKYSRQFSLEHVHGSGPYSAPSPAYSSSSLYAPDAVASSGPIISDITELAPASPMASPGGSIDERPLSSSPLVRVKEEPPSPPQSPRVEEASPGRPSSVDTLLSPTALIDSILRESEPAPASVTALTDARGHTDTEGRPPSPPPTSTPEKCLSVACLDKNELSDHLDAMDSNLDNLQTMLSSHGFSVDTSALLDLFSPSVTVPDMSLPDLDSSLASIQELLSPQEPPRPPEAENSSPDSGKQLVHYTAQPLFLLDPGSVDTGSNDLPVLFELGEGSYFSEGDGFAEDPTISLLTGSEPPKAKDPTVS

## AAAATC
FLI1
  binding signal: 1.16 fold enrichment (6-mer frequency, TF over GST control)
ELK1
  binding signal: 1.11 fold enrichment (6-mer frequency, TF over GST control)
GABPA
  binding signal: 1.22 fold enrichment (6-mer frequency, TF over GST control)
ERG
  binding signal: 1.18 fold enrichment (6-mer frequency, TF over GST control)
ELF1
  binding signal: 1.15 fold enrichment (6-mer frequency, TF over GST control)
EHF
  binding signal: 1.2 fold enrichment (6-mer frequency, TF over GST control)
SPI1
  binding signal: 1.14 fold enrichment (6-mer frequency, TF over GST control)
SPIB
  binding signal: 1.17 fold enrichment (6-mer frequency, TF over GST control)
ELK3
  binding signal: 1.1 fold enrichment (6-mer frequency, TF over GST control)
FEV
  binding signal: 1.19 fold enrichment (6-mer frequency, TF over GST control)
ETV5
  binding signal: 1.19 fold enrichment (6-mer frequency, TF over GST control)
HSF1
  binding signal: 1.51 fold enrichment (6-mer frequency, TF over GST control)
SPIC
  binding signal: 1.07 fold enrichment (6-mer frequency, TF over GST control)
ELF4
  binding signal: 1.23 fold enrichment (6-mer frequency, TF over GST control)
ELK4
  binding signal: 1.05 fold enrichment (6-mer frequency, TF over GST control)
ETV2
  binding signal: 1.28 fold enrichment (6-mer frequency, TF over GST control)
ELF3
  binding signal: 1.11 fold enrichment (6-mer frequency, TF over GST control)
CRX
  binding signal: 1.62 fold enrichment (6-mer frequency, TF over GST control)
ETV1
  binding signal: 1.12 fold enrichment (6-mer frequency, TF over GST control)
